The text below walks through data of PubChem BioAssay AID778 (Sanford-Burnham Center for Chemical Genomics, 2007).

Screen size: about 96,000 compounds; about 20,000 (21%) were called active. These entries were drawn from the full list. Unmarked numbers belong to inactive results.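 The calls were made as follows: active = CYP2C19 inhibition above a set limit at 5 µM in the primary screen (cut at about 50% in these data); inactive = the rest.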

The target of this assay is Cytochrome P450 2C19 (Homo sapiens) (UniProt P33261). In words: blockers of cytochrome P450 2C19 activity – biochemical, luminescence, ADME assay, primary screen (AID 778).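 Also: plate controls were negative control wells for no effect and 2.5 mM tranylcypromine positive control for full effect.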 The following applies: CYP2C19 Supersomes, luciferin-H EGE luminescence, 30 min; at 5 µM; hits give high values.
Sequence of Cytochrome P450 2C19 (Homo sapiens) (P33261 whole entry, looked up): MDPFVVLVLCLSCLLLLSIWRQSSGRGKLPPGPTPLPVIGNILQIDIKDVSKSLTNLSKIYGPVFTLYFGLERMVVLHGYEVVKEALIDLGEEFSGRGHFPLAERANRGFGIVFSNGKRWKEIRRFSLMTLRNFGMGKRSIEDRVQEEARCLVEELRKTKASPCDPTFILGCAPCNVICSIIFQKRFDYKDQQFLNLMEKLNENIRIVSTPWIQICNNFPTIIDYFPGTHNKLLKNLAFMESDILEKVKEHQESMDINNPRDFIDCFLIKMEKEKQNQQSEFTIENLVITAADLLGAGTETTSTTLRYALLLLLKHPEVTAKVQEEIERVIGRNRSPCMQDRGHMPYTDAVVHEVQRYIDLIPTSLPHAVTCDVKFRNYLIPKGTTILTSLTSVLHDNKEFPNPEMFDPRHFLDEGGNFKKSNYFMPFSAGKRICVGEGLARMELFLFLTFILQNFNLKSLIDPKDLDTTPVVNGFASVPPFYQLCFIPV
Usually inhibition stands for the change of the read-out against control, counted positive when it falls. Regarding `N#C/C(=C1/CCCN1)c1ccccn1`, the inhibition is -7.3%. To `O=C(O)c1ccc(NS(=O)(=O)c2cccc3nsnc23)cc1` belongs 2%; to `O=C(COC(=O)c1ccccc1NC(=O)c1ccco1)Nc1ccc2c(c1)OC(F)(F)O2`, 57.4% (active). To `CC(C)(C)C(=O)c1cnc(Nc2ccccc2)s1` belongs 36.7%; to `CC(=O)Nc1cccc(/C(C)=N/NC(=O)c2ccccc2Cl)c1`, 10.9%. Regarding `NC(=O)C1(N2CCCCC2)CCN(C(=S)Nc2ccc(Cl)cc2)CC1`, the inhibition is 70.7% (active).

For the molecule `Nc1c(C(=O)NCc2ccccc2)nnn1Cc1cccc(Cl)c1`, the inhibition was 6.4%.

In the case of `C=CCOc1ccc(/C=N/n2cncn2)cc1OC`, the inhibition is 96.6% (active). Regarding `CCOC(=O)C1(Cc2ccc(O)cc2)NC(c2ccccc2F)C2C(=O)N(C)C(=O)C21` (configuration not stated), the inhibition is -4.2%. As for `Cc1cccc(-n2nc3c(c2NC(=O)c2ccc(Br)o2)CSC3)c1C`, the inhibition is -0.9%. As for `O=P(O)(CN1CCCCC1)CN1CCCCC1`, the inhibition was -0.9%. To `COc1ccc(C(=O)Nc2ccccc2C(=O)N/N=C/c2ccccc2OC)cc1` belongs -5.9%.

On to `COCCn1nnnc1CN1CCC(NC(=O)Nc2cccc(OC)c2)CC1`, for which the inhibition is -0.3%. To `Cc1cc2c(cc1C)NC(c1ccccn1)C1=C(CC(C)(C)CC1=O)N2` (configuration not stated) belongs 1.3%.

As for `CN1CCN(S(=O)(=O)c2ccc3[nH]cc(C(=O)O)c(=O)c3c2)CC1`, the inhibition is 3.6%. On to `CC1(C)Cc2c(C#N)c(SCc3nc4ccccc4[nH]3)nc(N3CCOCC3)c2CO1`, for which the inhibition is 80.5% (active). In the case of `O=C(c1cccc(F)c1)N1CCN(c2ccc([N+](=O)[O-])c(N3CCCCC3)c2)CC1`, the inhibition is 49%. The value for `CCCCCCOc1ccc(OC(=O)c2cccnc2)cc1` was 20.8%; that for `c1ccc(CCC2=NCCn3cccc32)cc1` was 10.1%. Consider `Cc1ccc(NC(=O)Nc2ccc3oc(C)nc3c2)cc1`, for which the inhibition was 3%.

Take `O=c1c2ccccc2nnn1CSc1nnnn1-c1ccccc1`: the inhibition is 74.2% (active). For the molecule `COCCNC(=O)C(c1ccc(C)o1)N(Cc1ccccc1)C(=O)Cn1nnc2ccccc21` (configuration not stated), the inhibition is 29.3%.

In the case of `CCCc1cc(=O)n2[nH]c(SCc3ccccc3)nc2n1`, the inhibition was 1.2%. To `CCN(CC)c1ccc(/C=N/Nc2nc(C)cc(=O)[nH]2)cc1` belongs 7.4%; to `CC1CCCCN1CC(=O)NCc1ccc2c(c1)OCO2` (configuration not stated), 69.6% (active); to `Cc1cc(C(F)(F)F)nn1CC(=O)N1CCCC1`, -1.5%.

On to `COC(=O)Cn1cc(C(=O)c2cccs2)c2ccccc21`, for which the inhibition is 26%. The value for `CCCCn1nnnc1NCc1cc(OC)c(OC)c(OC)c1` was 79.8% (active). To `Cc1ccc2c(NC(=O)C3CC3)cccc2n1` belongs 3.3%; to `O=C(Cc1ccc(-n2c(=O)c3sccc3n(Cc3ccc(F)cc3)c2=O)cc1)NCc1ccco1`, 49.5%; to `CCOc1ccc(S(=O)(=O)Nc2ccc(S(=O)(=O)Nc3cc(OC)ccc3OC)cc2)cc1`, 91.8% (active). Consider `COc1ccc2c(c1OC)C(=O)c1ccccc1C2=O`, for which the inhibition is 17%. The value for `O=C(Cn1cc(C(=O)c2cccs2)c2ccccc21)NCc1cccs1` was 91.3% (active); that for `Cc1ccccc1-c1nnn(CC(=O)c2ccc(S(=O)(=O)N3CCCC3)cc2)n1` was 14.5%; that for `Cc1ccc(S(=O)(=O)Nc2nc3ccccc3nc2N2CCc3ccccc3C2)cc1` was 40.6%. The value for `CCCc1cc(=O)[nH]c(SCC(=O)OCc2ccccc2)n1` was 55% (active); that for `CC(C)OC(=O)C(C#N)c1nc2ccccc2nc1N1CCN(Cc2ccc3c(c2)OCO3)CC1` (configuration not stated) was 2.4%; that for `CCSc1ncnc2c(C#N)c3n(c12)CCCCC3` was 5.8%.

On to `Cc1ccc(C(=O)CSc2nnc(Cn3nnc4ccccc43)n2C)cc1`, for which the inhibition is 13.9%.

With `CC(C)N(C(=O)Cn1c(SCC(=O)N2CCN(c3ccccc3)CC2)nc2ccccc21)C(C)C`, the inhibition is 6.9%. The value for `CCOC(=O)CSc1nnc(NC(=O)c2cccc(S(=O)(=O)N3CCCC3)c2)s1` was 2.1%; that for `CCOC(=O)c1c(C)[nH]c(C(=O)NCc2ccccc2OC)c1C` was 44.3%. On to `CCN(CC)c1nc(-c2ccccc2)cc(C(F)(F)F)c1C#N`, for which the inhibition is 11.4%. Regarding `COCCCNC(=O)c1ccc2c(c1)ncn2-c1ccccc1OC`, the inhibition is 1.5%. On to `Cc1ccc(-c2c3c(=O)n(C)c(=O)n(C)c3cn2-c2ccccc2O)cc1`, for which the inhibition was 19%. Take `COC(=O)c1sccc1-n1cccc1C(=O)C(=O)N1CCCCC1`: the inhibition was 31.2%. To `CCCCN1C(=O)CC(N2CCOCC2)C1=O` (configuration not stated) belongs -0.3%. The value for `COc1ccc(Nc2cc(C)nc(-n3nc(C)cc3C)n2)cc1` was 46%. Regarding `N#Cc1ccccc1-n1c(N)c(C(=O)N2CCCC2)sc1=S`, the inhibition is 17.2%. Take `Cc1cc(=O)[nH]c(SCC(=O)N2c3ccccc3CC2C)n1` (configuration not stated): the inhibition is 1.8%. The value for `O=C(c1ccccn1)c1ncc(C(F)(F)F)cc1Cl` was 44.3%.

On to `Cc1ccc(SCC(=O)c2sc(-c3ccccc3)nc2C)cc1`, for which the inhibition is 60.9% (active). To `COc1c(C)cccc1C(=O)Nc1cc(Cl)ccc1N1CCOCC1` belongs 20.6%; to `COc1ccc(C(=O)OCC(=O)NCC2CCCCC2)cc1S(=O)(=O)N1CCCc2ccccc21`, -0.1%; to `CN(C)S(=O)(=O)c1ccc(N2CCCC2)c(C(=O)NCc2ccccc2)c1`, 62.4% (active). The value for `O=c1[nH][nH]c(=O)c2cc(N3CCCC3)ccc12` was 0.9%; that for `O=c1c2ccccc2oc2nc3n(c(=O)c12)CCCS3` was 0.7%; that for `Cc1oc(-c2ccccc2F)nc1CS(=O)(=O)CC(=O)NCCCN(C)C1CCCCC1` was -10.6%.

`CCCOC(=O)c1[nH]c2c(c1C)C(=O)CC(c1cc(OC)c(OC)c(OC)c1)C2` (configuration not stated): the inhibition was 38.4%. With `CCOC(=O)N1CCN(Cc2nc(N)nc(Nc3ccc(C)cc3)n2)CC1`, the inhibition is 36.2%. For the molecule `Cc1ccc(NC(=O)c2nc[nH]c2C(=O)N2CCCCC2)c(C(=O)c2ccccc2)c1`, the inhibition was 20.4%.

Consider `CCN(CC)CCN1C(=O)C(=O)/C(=C(/O)c2ccc(OC)c(OC)c2)C1c1ccccn1` (configuration not stated), for which the inhibition is -1.7%.

Turning to `CC1CCCC(NC(=O)CSc2nccn2C)C1C` (configuration not stated), the inhibition was 97.2% (active). In the case of `C=CCN(N=Nc1cccc([N+](=O)[O-])c1)c1cccc([N+](=O)[O-])c1`, the inhibition is 19.3%. To `CN1C(=O)C(CC(N)=O)N(NC(=O)c2ccc(Cl)cc2)C1=S` (configuration not stated) belongs -7.8%; to `CCCCCCCC(=O)NC(Nc1ccccc1OC)C(Cl)(Cl)Cl` (configuration not stated), 3.6%; to `Cc1ccc(NC(=S)NC(NC(=O)Cc2cccc3ccccc23)C(Cl)(Cl)Cl)cc1` (configuration not stated), 49.5%. To `Cc1nc(C)c(C(=O)Nc2cccc(C)c2C)o1` belongs -14.2%; to `CCOC(=O)CSc1nnc(CNc2ccc(F)cc2)o1`, 56.5% (active); to `CCOC(=O)C1(C(F)(F)F)N=C(N(C)C)OC(N(C)C)=N1`, -7.2%. As for `O=C(CC1OC(=O)c2ccccc21)NC1CCCCC1` (configuration not stated), the inhibition is -5.7%.

For the molecule `Cc1ccc2nc3n(c(=O)c2c1)CCC3`, the inhibition is -4.2%.

Regarding `COc1ccc(-n2c(SCC(=O)Nc3sc4c(c3C#N)CCCC4)nnc2-c2ccc(O)cc2)cc1`, the inhibition was 26.8%. Turning to `COC(CNC(=O)Cn1ncc2ccsc2c1=O)OC`, the inhibition is 2.1%. Consider `CCOC(=O)c1[nH]cnc1C(=O)NC1CCCCC1`, for which the inhibition is 18.3%. For `Cc1c(-c2ccccc2)nc(N)c(C#N)c1-c1cccs1`, the inhibition was 0.7%. The value for `CCC(=O)NNc1cc(=O)c2c(=O)n(C)c(=O)n(C)c2[nH]1` was 11.1%; that for `COC(=O)c1c(C)c(C)nc(N)c1C#N` was -7.3%; that for `CCC(c1nnnn1C1CCCC1)N1CCN(C(=O)c2ccco2)CC1` (configuration not stated) was 61.3% (active). Consider `Cc1ccccc1S(=O)(=O)Cc1ccc(C(=O)NCCN2CCCCC2C)o1` (configuration not stated), for which the inhibition was 4.1%. To `CC1CC(C)CN(C/C=C/c2ccccc2[N+](=O)[O-])C1` (configuration not stated) belongs 29.7%; to `CCOC(=O)c1cc2sccc2n1Cc1ccc(C#N)cc1`, 96.9% (active). As for `CCOC(=O)c1cnc2sccn2c1=O`, the inhibition was -11.8%. For `CCCNC(=O)c1c(N)n(-c2ccc(S(N)(=O)=O)cc2)c2nc3ccccc3nc12`, the inhibition was -13.2%. The value for `NS(=O)(=O)c1ccc(NS(=O)(=O)/C=C/c2ccccc2)cc1` was 38.8%; that for `COc1cc(NS(=O)(=O)c2ccc(NC(C)=O)cc2)cc(OC)c1` was 98% (active). The value for `CC(=O)N1CCCc2cc(S(=O)(=O)CCC(=O)N3CCN(c4ccccc4)CC3)ccc21` was 29.1%; that for `O=C(CCOc1ccccc1)NCc1ccccc1` was 57.6% (active). To `Cc1cccc(NC(=O)CSc2nnc(NC(=O)CN3CCOCC3)s2)c1` belongs 0.9%; to `Cc1nc2cc(NC(=O)NCc3ccccc3)ccc2o1`, -8.7%; to `CN=C1SC(CC(=O)Nc2ccc(C(=O)O)cc2)C(=O)N1C` (configuration not stated), -4.9%.

With `CC1CC2=C(CC1/C=N/NC(N)=S)C(C)(C)CCC2` (configuration not stated), the inhibition was 30.6%. The value for `CCOC(=O)c1ccc(COC(=O)c2cc(=O)[nH]c3ccccc23)o1` was 69.5% (active). The value for `CCOC(=O)C1(S(=O)(=O)c2ccccc2)CCN(Cc2ccccc2)CC1` was 51.8% (active); that for `CC(C)(O)C(=O)NN(C(=O)c1ccccc1)c1cccc(Br)c1` was 2.5%; that for `CC1(C)CC(CCC(=O)Nc2ccccc2Cl)C(=O)O1` (configuration not stated) was 1.2%. With `CCn1c(O)c(N=NC2=NC(=O)CS2)c2cc(C)ccc21`, the inhibition was 14.8%. Regarding `Cc1nc2c(-c3ccc(F)cc3)c(C)nn2c(C)c1CCC(=O)NCc1ccco1`, the inhibition was 41.7%. As to `NS(=O)(=O)c1ccc(CCNC(=O)Nc2ccc(Cl)cc2)cc1`, the inhibition is 24.5%. To `Cc1cc(C(=O)O)c(S(C)(=O)=O)s1` belongs -6.4%; to `COc1ccc(S(=O)(=O)Nc2ccc(S(=O)(=O)N3CCCCC3)cc2)cc1OC`, 52.3% (active); to `CCN1C(=O)C(CC(=O)Nc2cc(C)ccc2C)SC1=Nc1ccc(S(N)(=O)=O)cc1` (configuration not stated), 17.6%.

`COc1ccc(NC(=O)CN(C)S(=O)(=O)c2ccccc2)cc1OC`: the inhibition is 25.7%. As for `CC(C)C(NC(=O)OCc1ccccc1)C(=O)OCC(=O)N1C(C)CCCC1C` (configuration not stated), the inhibition is 40.3%.

For the molecule `COc1ccc(-c2cc(C(=O)NC(C(=O)O)C(C)C)c(C)o2)cc1OC` (configuration not stated), the inhibition was 6.4%. To `Cc1cc(C)nc(SCc2ccccc2C#N)n1` belongs 50.2% (active).

Consider `Cc1cc(C(F)(F)F)nn1-c1nc(-c2ccco2)cc(C(F)(F)F)n1`, for which the inhibition was 2.2%.
